Screening results (PubChem BioAssay)
An excerpt weighted towards active compounds, which were near 2% of everything screened.
E-sel TNF inh – E-selectin induction blockers in HUVEC – imaging, immunofluorescence, high content, primary screen; hit rate 0.71% among 120,000; HUVEC TNFa-induced E-selectin immunofluorescence; inhibition, % at 2 µM;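 active = inhibition above the batch mean plus 3 SD, and confirmed as a hit on visual image review, cut at about 43% in these data; inconclusive = passes the inhibition cutoff but fails visual image review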;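 note: 0% = TNF-stimulated DMSO wells and 100% = unstimulated control wells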
VCAM1 TNFa inh – inhibitors of TNFa-induced VCAM1 expression, primary screen, imaging, HUVEC, TNFa stimulus, immunofluorescence | AID 802, 2007 | inhibition, % at 2 µM | HUVEC TNFa-induced VCAM-1 immunofluorescence, high-content imaging | hit rate 0.48% among 95,000;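 active = inhibition above the batch mean plus 3 SD, with images confirmed as a hit by eye, cut at about 37% in these data; inconclusive = inhibition above that limit but hit not confirmed in images; inactive = inhibition not above that limit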;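 note: 0% = TNF-stimulated DMSO wells and 100% = unstimulated control wells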
PLAP activator – PLAP enzyme activators, biochemical, luminescence, HTS; Alkaline phosphatase, placental type (Homo sapiens), P05187; purified PLAP enzyme, luminescent substrate read-out; stronger effect = higher value; activation fold at 20 µM; hit rate 1.2% among 96,000; AID 696, 2007; in the data active = activation fold above about 2
Target sequence (P05187 whole entry, looked up): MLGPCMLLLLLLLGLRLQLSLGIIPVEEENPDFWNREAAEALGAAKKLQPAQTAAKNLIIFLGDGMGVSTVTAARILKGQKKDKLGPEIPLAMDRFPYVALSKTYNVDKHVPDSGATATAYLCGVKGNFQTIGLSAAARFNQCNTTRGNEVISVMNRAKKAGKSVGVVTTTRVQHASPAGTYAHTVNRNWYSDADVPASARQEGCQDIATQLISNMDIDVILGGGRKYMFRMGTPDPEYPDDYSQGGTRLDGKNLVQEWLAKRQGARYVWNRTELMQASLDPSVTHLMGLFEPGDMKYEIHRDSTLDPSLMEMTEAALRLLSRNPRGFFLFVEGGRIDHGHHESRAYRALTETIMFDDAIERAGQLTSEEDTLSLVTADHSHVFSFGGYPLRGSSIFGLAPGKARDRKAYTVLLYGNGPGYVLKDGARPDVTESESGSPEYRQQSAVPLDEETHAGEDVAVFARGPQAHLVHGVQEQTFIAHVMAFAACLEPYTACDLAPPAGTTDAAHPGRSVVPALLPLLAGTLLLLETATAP
TNFa cytotox – cytotoxicity in TNFa-stimulated HUVEC, primary screen, cytotoxicity control for VCAM1 expression modulator project, imaging, Hoechst nuclei count | HUVEC TNFalpha-stimulated, Hoechst cell count | cell count reduction, % at 2 µM | hit rate 0.17% among 93,000 | AID 848, 2007;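 active = cell count reduction exceeding the screen mean by over 5 SD, scaled to untreated wells per plate, cut at about 78% in these data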;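 note: cells counted after 24 h of TNF alpha exposure following the 1 h pretreatment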
F-actin modifier – modifiers of F-actin cytoskeleton organization, primary screen, imaging, HUVEC, phalloidin staining, high-content imaging; HUVEC TNFa F-actin phalloidin imaging; inhibition, % at 2 µM; hit rate 0.18% among 91,000;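 active = inhibition above the batch mean plus 3 SD and confirmed as a hit by visual image inspection, cut at about 30% in these data, passing the limit was not always enough; inconclusive = above the inhibition threshold but rejected on visual inspection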
The depositor's hits bear a star; ? = inconclusive; . = no result shown.

SMILES	E-sel TNF inh	VCAM1 TNFa inh	PLAP activator	TNFa cytotox	F-actin modifier
COc1ccc(CCNc2ccc(N3C(=O)CC(C)C3=O)cc2[N+](=O)[O-])cc1OC (centres undefined)	20	.	.	.	.
O=c1ncn(-c2ccccc2F)c2ncccc12	67*	5	1	-2	-3
O=C(NCCN1C(=O)S/C(=C\c2ccccc2)C1=O)C1CCN(S(=O)(=O)c2cccs2)CC1	-1	.	.	.	.
O=C(Cc1ncc(C(F)(F)F)cc1Cl)NCCc1ccccn1	-26	.	.	.	.
Cc1cccnc1N(C(=O)Nc1cccc(Cl)c1)C1=NCC(C)(C)S1	2	.	.	.	.
CC(C)C(=O)Nc1ccc(C(=O)NNC(=O)NC2CCCCC2)cc1	-52	36*	1.1	28	2
COc1cc2c3nnc(-c4ccc(F)cc4)c-3cn(Cc3ccccc3)c2cc1OC	15	5	1.4	-12	33*
COc1ccc(S(=O)(=O)N(C)CC(=O)NC2CCCCC2)cc1Cl	-4	-11	1	-4	7
O=C(O)c1ccc(NCc2ccncc2)cc1	.	-16	1.3	84*	-1
O=C(COc1ncnc2cc([N+](=O)[O-])ccc12)NCc1ccc2c(c1)OCO2	-21	-17	0.9	-5	-1
COc1ccc(S(=O)(=O)Nc2ccc(F)c(Cl)c2)cc1OC	-7	.	1.3	.	.
CCOc1ccccc1NC(=O)CSc1nnc2ccc(-c3cccnc3)nn12	-77	.	.	.	.
Cn1c(CSc2ncn[nH]2)nc2ccccc21	.	-8	2.8*	-44	15
CCc1nnc(NC(=O)[C@@H](NC(=O)c2cc(OC)cc(OC)c2)C(C)C)s1	16	.	.	.	.
COc1ccccc1NC(=O)CSc1nnc2ccc(-c3cccnc3)nn12	82*	.	.	.	.
COc1ccc(N2CCN(C(=O)CSc3nnc4c(C)cc5cc(C)ccc5n34)CC2)cc1	.	-5	1.4	-14	51*
NC(=O)c1cc(N2C(=O)C=CC2=O)ccc1Cl	51*	1	1	0	2
COc1ccc(Nc2nc(C)cc(C)c2C(N)=O)c(OC)c1	-30	1	1.1	-7	-3
CC1CN(C(=O)/C(C#N)=C2\N=C(NC(=O)c3ccccc3Cl)c3ccccc32)CC(C)O1 (centres undefined)	93*	.	.	.	.
CC(=O)NC1C(=O)N(C)c2ccc(Br)cc21 (centres undefined)	-31	8	1.2	2	-1
Cc1cc(C)c2nc(SCC(=O)N3CC(=O)Nc4ccccc43)c(C#N)cc2c1	-36	100*	.	89*	27
Cc1nnc(NC(=O)CN2C(=O)c3ccccc3S2(=O)=O)s1	-4	6	2.1*	-18	14
CCOC(=O)c1c(C)[nH]c(C)c1C(=O)COC(=O)c1nc2nccc(C)n2n1	1	.	.	.	.
CCn1c(SCC(=O)N(C(C)C)C(C)C)nnc1-c1cc2ccccc2cc1O	3	26	2*	11	-6
COc1ccccc1-c1cc(C(F)(F)F)nc(S(=O)(=O)CCCC(=O)N2CCCCC2C)n1 (centres undefined)	.	71*	0.9	-15	21
SMILES	E-sel TNF inh	VCAM1 TNFa inh	PLAP activator	TNFa cytotox	F-actin modifier
CN(C)CCNC(=O)/C(=C/c1ccc(-c2ccc(Cl)cc2)o1)NC(=O)c1ccccc1	94*	.	.	.	.
CCOC(=O)c1ccc(NC(=O)c2ccccc2N(C)S(=O)(=O)c2ccccc2)cc1	11	.	.	.	.
Cc1nn(Cc2cccc(C(=O)N3N=C(C(F)F)CC3(O)C(F)F)c2)c(C)c1[N+](=O)[O-] (centres undefined)	-3	-4	1.5	2	9
c1ccc2[nH]c(CSc3nnc(-c4ccncc4)o3)nc2c1	.	.	2.2*	.	.
Cc1ccc(S(=O)(=O)Nc2ccc3nc(-c4cccn4C)[nH]c3c2)cc1	-16	10	1.3	2	6
Cc1ccccc1OCC(=O)Nc1ccc2c(c1)COC2=O	-35	-2	0.9	-33	36*
Cc1c(Nc2cc(Cl)c3nonc3c2[N+](=O)[O-])c(=O)n(-c2ccccc2)n1C	100*	.	.	.	.
COc1ccccc1NS(=O)(=O)c1cccc(C(=O)N/N=C(\C)c2ccc(-n3ccnc3)cc2)c1	.	2	2*	-21	-5
O=C(CN1CCCCC1)Nc1nnc(-c2ccccc2)s1	-1	-6	2*	0	-4
CC1(C)CC(=O)c2c(O)c(-c3ccccc3)c(=O)n(-c3ccccc3)c2C1	1	.	.	.	.
O=C(Nc1nc2ccccc2[nH]1)C1CC(=O)N(c2ccc3c(c2)OCCO3)C1 (centres undefined)	2	4	2.9*	-25	-16
O=C(Nc1nnc(-c2ccco2)s1)C1CCN(S(=O)(=O)c2ccc(Cl)cc2)CC1	-17	9	1	-23	-5
Cc1ccc(/C=C/C(=O)C2C(=O)c3ccccc3C2=O)cc1	66*	19	1.2	-5	19
CC1(C)CC(=O)C2=C(C1)N(c1ccc(F)cc1)C(=O)CC2c1ccccc1 (centres undefined)	10	9	1.5	8	.
COCc1cc(C)nc(N/N=C/c2ccc(Cl)c(Cl)c2)c1C#N	8	.	.	.	.
COc1ccccc1NC(=O)CCN1CCN(Cc2ccccc2)CC1	2	12	2*	-4	6
Cc1ccc(CN2CCN(C/C(Cl)=C/c3ccccc3)CC2CCO)o1 (centres undefined)	-5	.	.	.	.
CCN1CCCC1CNc1ncnc2c1[nH]c1ccc(Cl)cc12 (centres undefined)	-16	-17	2.1*	32	8
Cc1ccc(NC2=NCC(=O)N2c2ccc3c(c2)OCCO3)c(C)c1	-13	-8	.	3	-5
O=S(=O)(c1ccc(N2CCC(c3ccc(Cl)cc3)=N2)cc1)N(CCO)CCO	11	11	2.2*	8	-1
Cc1cc(C)nc(NC2=NCC(=O)N2c2ccccc2Br)n1	.	14	.	-16	1
Cc1noc(C)c1CSc1nc2[nH]ncc2c(=O)n1-c1ccccc1	-17	26	.	31	-6
OC(COc1ccc2cc(Br)ccc2c1)CN1CCOCC1 (centres undefined)	-20	2	.	-8	-14
COc1cccc(CSc2nnc(CSc3nc4nc(C)cc(C)n4n3)s2)c1	3	-2	2.1*	-16	3
CCOc1cc(/C=N\Nc2ccc([N+](=O)[O-])cc2)ccc1OCC(=O)Nc1ccc(C)c(C)c1	-5	-4	0.7	13	-9
SMILES	E-sel TNF inh	VCAM1 TNFa inh	PLAP activator	TNFa cytotox	F-actin modifier
CCN(CC(=O)NC1CCCCC1)S(=O)(=O)c1ccc(Cl)cc1	-5	14	0.9	13	8
O=C(COC(=O)c1ccccc1C(=O)c1ccc(Cl)c([N+](=O)[O-])c1)NC1CCCCCC1	9	87*	1.4	28	20
COc1ccc(-c2cc(C(F)(F)F)nc(NCc3ccco3)n2)cc1OC	.	1	1.1	-36	17
CCCCOc1ccc(/C=C/C(=O)OCC(=O)NC(=O)NCC(C)C)cc1OCC	84*	.	.	.	.
COc1ccc(NC(=O)/C(=C/c2ccc3c(c2)OCO3)NC(C)=O)cc1	32	.	.	.	.
O=C(N/N=C/c1ccc[nH]1)c1sc2ccccc2c1Cl	-11	38*	1.2	9	-44
COC(=O)c1cn(-c2ccccc2)nc1-c1ccncc1	-49	-10	1	-8	12
O=C(CS(=O)c1ccc(C(F)(F)F)cc1[N+](=O)[O-])Oc1ccc(Cl)cc1 (centres undefined)	33	72*	0.8	13	27
COc1cccc(C(C(=O)NC(C)(C)C)N(C(=O)CCC(=O)Nc2cc(C)on2)C2CC2)c1OC (centres undefined)	67*	-4	1.4	4	-25
